From PubChem BioAssay
Compounds with a hit are over-represented: about 7.1% of the library has one in this group of screens.
ATXN viability: Viability Counterscreen for Primary qHTS for Inhibitors of ATXN expression. S2 cells (HEK-293 line with an ATXN2-luciferase reporter) viability, CellTiter-Fluor protease fluorescence, 24 h. Potency, µM (doses to about 56.7 µM), most hits filed as cytotoxic. 400,000 tested, 0.49% active. AID 651635, 2014; also: nearly all actives have a fitted effect of over 40% in size
PINK1 modulator: A Quantitative High throughput Screen to Identify Chemical Modulators of PINK1 Expression. PINK1 immunofluorescence, high-content cytometry, 24 h. Potency, µM (doses to about 76.6 µM), hits mostly activators. 410,000 tested, 0.2% active. AID 624263, 2012; active = well fitted activation curve with a large enough effect; inconclusive = small, poorly fitted or top-dose-only effect; cell line not stated here; also: nearly all actives have a fitted effect of over 65% in size
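PINK1 protein level read as immunofluorescence by microplate cytometer in a fixed, stained stable cell line after 24 h exposure to five compound concentrations, with CCCP as control.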
MCF10A rereplic: A quantitative high throughput screen for small molecules that induce DNA re-replication in MCF 10a normal breast cells; MCF 10A DNA re-replication, Hoechst nuclear intensity, 48 h; Potency, µM (doses to about 46.1 µM), usual class: activators; 350,000 tested, 2.9% active; AID 624296, 2012; also: nearly all actives have a fitted effect of over 50% in size
IL1B secr inh: qHTS for Inhibitors of Inflammasome Signaling: IL-1-beta AlphaLISA Primary Screen | THP-1 LPS/ATP IL-1B secretion, AlphaLISA, 16 h; stronger effect = lower value | activity change, % at 57.5 µM | 360,000 tested, 4.7% active; in the data active = activity change below about -50%; inconclusive = mostly about -30% to -49%
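Secreted IL-1B measured by AlphaLISA bead assay after 16 h compound exposure of THP-1 cells; compounds (final up to 57.5 uM) added 1 h before LPS (250 ng/mL) and ATP (1.25 mM) stimulation; lower signal means less secretion.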
ATXN2 expr inh: Primary qHTS for Inhibitors of ATXN expression. 360,000 tested, 0.72% active. AID 1745845, 2022. Potency, µM (doses to about 57 µM), actives largely listed as inhibitors. HEK-293 ATXN2-luciferase reporter, luminescence, 24 h; also: nearly all actives have a fitted effect of over 55% in size
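ATXN2-luciferase reporter cells (luciferase flanked by upstream and downstream ATXN2 gene portions) were treated 24 h at 37 °C with compounds at up to 57 uM. SteadyGlo luminescence gave expression; GF-AFC fluorescence gave viability.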
SW480 rereplic: A quantitative high throughput screen for small molecules that induce DNA re-replication in SW480 colon adenocarcinoma cells; SW480 DNA re-replication, Hoechst DNA content imaging, 48 h; Potency, µM (series often up to 46.1 µM), usual class: activators; 340,000 tested, 1.8% active; also: nearly all actives have a fitted effect of over 55% in size
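SW480 cells exposed to compounds for 48 hr at 37 C, 5% CO2, then Hoechst-stained 40 min. Nuclear DNA content imaged by fluorescence scanning (405 nm excitation, 500-530 nm emission); re-replication scored as increased high-intensity nuclei.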
Each line names hits and unclear results; the compound was inactive in the other large screens. Unless noted, calls follow the shape of the dose curve; as a rule, active = well fitted curve in the direction sought with a large enough effect; inconclusive = small, poorly fitted or top-dose-only effect, or another doubt; inactive = no such curve, though single readings can be large; an effect the other way counts as inactive or inconclusive.

O=C(N/N=C/c1ccc(F)cc1)c1c(O)c2ccccc2[nH]c1=O	PINK1 modulator 4.5µM, MCF10A rereplic inconclusive (no result: SW480 rereplic)
COC(=O)C1=CN(Cc2cccs2)C=C(C(=O)OC)C1c1ccc(OC)cc1OC	MCF10A rereplic inconclusive (no result: ATXN viability)
C=CCOC(=O)C1=C(C)NC(SCC(=O)Nc2nccs2)=C(C#N)C1c1cccs1 (configuration not stated)	ATXN viability inconclusive, MCF10A rereplic inconclusive, SW480 rereplic inconclusive
CCOc1ccc(CCN2C(=O)C(=O)N([C@@H](CC(C)C)CN3CCC[C@H]3CN3C(=O)C(=O)NC[C@@H]3Cc3ccccc3)C[C@@H]2Cc2ccccc2)cc1	IL1B secr inh inconclusive, ATXN2 expr inh inconclusive (no result: ATXN viability, MCF10A rereplic, SW480 rereplic)
Cc1cc(C)n(-c2ccc(C(=O)Nc3ccc4c(c3)OCO4)cc2)n1	MCF10A rereplic inconclusive, IL1B secr inh -54.5
Cc1c(C(=O)NN2CCCCC2)nn(-c2ccc(Cl)cc2Cl)c1-c1ccc(Cl)cc1	MCF10A rereplic 13.3µM, ATXN2 expr inh inconclusive (no result: PINK1 modulator, IL1B secr inh)
O=S(=O)(O)Sc1ccccc1	IL1B secr inh -98.6 (no result: MCF10A rereplic, ATXN2 expr inh, SW480 rereplic)
O=C(C1CCN(S(=O)(=O)Cc2ccccc2)CC1)N1CCN(c2ccccc2F)CC1	none (no result: MCF10A rereplic, IL1B secr inh, SW480 rereplic)
CS(=O)(=O)N1CCN(c2ccc(NC(=O)c3cc4ccccc4o3)cc2)CC1	SW480 rereplic inconclusive
Cc1ccc2[nH]c(=O)c(CN(Cc3nnnn3Cc3ccccc3)C3CCCC3)cc2c1	ATXN viability inconclusive, IL1B secr inh -69, ATXN2 expr inh inconclusive (no result: PINK1 modulator)
CCCn1c(=O)n(-c2cc(Cl)c(OC)cc2OC)c(=O)c2c3c(sc21)CN(C(C)=O)CC3	none (no result: MCF10A rereplic, IL1B secr inh, SW480 rereplic)
CC1=CC(=C(c2ccc(N)cc2)c2ccc(N)cc2)C=CC1=N	PINK1 modulator 16µM (no result: ATXN viability, IL1B secr inh, ATXN2 expr inh)
COc1ccc(Cn2c(SCc3ccc(C(=O)NC(C)C)cc3)nc3cccnc32)cc1	none (no result: MCF10A rereplic, IL1B secr inh, SW480 rereplic)
COc1ccc2nc3ccccc3nc2c1N	ATXN viability inconclusive, MCF10A rereplic inconclusive, IL1B secr inh -63
CCC1=Nc2cc(C(=O)N3CCCCC3)ccc2Sc2ccc(C)cc21	ATXN viability 32µM, ATXN2 expr inh inconclusive
Cc1nn(-c2ccccc2)c(Cl)c1/C=C1\SC(=S)N(CCCCCC(=O)O)C1=O	MCF10A rereplic 11.6µM (no result: ATXN2 expr inh)
CCOc1ncccc1C(=O)OC(C)C(=O)Nc1ccc(Cl)cn1 (configuration not stated)	ATXN2 expr inh inconclusive
CN1c2ccccc2Oc2nnc(Cl)cc21	IL1B secr inh -52 (no result: ATXN viability)
O=C(CN(Cc1ccccc1)S(=O)(=O)c1ccc2c(c1)OCCO2)Nc1ccc2c(c1)OCCO2	MCF10A rereplic inconclusive, IL1B secr inh -52.7 (no result: PINK1 modulator)
O=C(Nc1ccccc1)C1=C[C@H](C2CCCCC2)C[C@H](OCCCCO)O1	none
CCCCNC(=O)C(CC)Sc1nc2ccccc2c(=O)n1Cc1ccco1 (configuration not stated)	ATXN viability inconclusive (no result: MCF10A rereplic, IL1B secr inh, SW480 rereplic)
CN(C)c1ccc(/C=C/c2cncc3ccccc23)cc1	none (no result: ATXN viability, MCF10A rereplic, IL1B secr inh, ATXN2 expr inh, SW480 rereplic)
Cc1cc(C)cc(OCC(=O)Nc2ccc3c4c(cccc24)CC3)c1	MCF10A rereplic inconclusive
CCn1ncc(CN2CCC(C(=O)Nc3cccc(-c4cccc(F)c4)c3)CC2)c1C	none (no result: ATXN2 expr inh)
CSc1cccc(NC(=S)N(CCCN2CCCC2)Cc2cccn2Cc2ccc(Cl)cc2)c1	MCF10A rereplic 21µM, IL1B secr inh inconclusive, ATXN2 expr inh 14µM, SW480 rereplic inconclusive (no result: ATXN viability)
O=[N+]([O-])c1ccc(NN=Cc2ccccc2)nc1	SW480 rereplic inconclusive
CCc1ccc(C2=NN(C(C)=O)C(c3ccco3)C2)cc1 (configuration not stated)	MCF10A rereplic inconclusive (no result: ATXN2 expr inh)
N#Cc1cc(C#N)c(N2CCN(c3cccc(Cl)n3)CC2)nc1N	MCF10A rereplic 3.3µM, ATXN2 expr inh inconclusive
O=Nc1c(O)[nH]c2ccc(F)cc12	IL1B secr inh -88.1
Cc1ccnc(NC(=O)C(Cc2ccccc2)NC(=O)c2ccccc2)c1 (configuration not stated)	none (no result: ATXN2 expr inh)
CCOC(=O)c1cnc2ccccc2c1Nc1cccc(OC)c1	ATXN viability inconclusive (no result: MCF10A rereplic, IL1B secr inh, SW480 rereplic)
CCOC(=O)CC(NC(=O)c1cc2cc(OC)ccc2oc1=O)c1ccc(OC)cc1 (configuration not stated)	none (no result: MCF10A rereplic, IL1B secr inh, SW480 rereplic)
